Data published in PubChem BioAssay AID1159580 (chemical genetic matrix, 2015).
Among all 5,500 compounds or so, about 2,000 (36%) were called active. Not shown: some 18% with an inconclusive outcome. No stated cut-off is given here; in the data, active means normalized growth mostly below about 0.91 (no sharp cut-off); inconclusive means no clear call, values can overlap the other calls; inactive means mostly above about 0.92. The list shows a part of the results.

Experiment: chemical genetic growth profiling, strain panel (AID 1159580);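 further: tested at 20 µM; growth read once vehicle control cultures reached saturation at 30 °C; 1 = growth at the plate median or of vehicle wells; lower values mean less growth of the strain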
Settings: S. cerevisiae deletion strains, growth OD
[1] = locus YAL013W, strain DEP1, hits give low values
[2] = locus YBR229C, strain ROT2, hits give low values
[3] = locus YDL101C, strain DUN1, hits give low values
[4] = locus YDR150W, strain NUM1, hits give low values
[5] = locus YEL061C, strain CIN8, hits give low values
[6] = locus YGR078C, strain PAC10, hits give low values
[7] = locus YHR030C, strain SLT2, hits give low values
[8] = locus YHR087W, strain rtc3, hits give low values
[9] = locus YJR043C, strain POL32, hits give low values
[10] = locus YJR075W, strain HOC1, hits give low values
[11] = locus YLR039C, strain RIC1, hits give low values
[12] = locus YLR058C, strain SHM2 (second series), hits give low values
[13] = locus YLR085C, strain ARP6, hits give low values
[14] = locus YLR262C, strain YPT6, hits give low values
[15] = locus YML094W, strain GIM5, hits give low values
[16] = locus YMR219W, strain ESC1, hits give low values
[17] = locus YMR263W, strain SAP30, hits give low values
[18] = locus YNL128W, strain TEP1, hits give low values
[19] = locus YNL153C, strain GIM3, hits give low values
[20] = locus YNL298W, strain CLA4 (second series), hits give low values
[21] = locus YNL322C, strain KRE1, hits give low values
[22] = locus YNR030W, strain Alg12, hits give low values
[23] = locus YPL055C, strain LGE1, hits give low values
[24] = locus YPL241C, strain CIN2, hits give low values
[25] = locus YPR135W, strain CTF4, hits give low values

Measured: normalized growth

O=c1[nH]cnc2ccsc12
inactive: [1] 1.01 | [2] 1.02 | locus YCL061C, strain MRC1, hits give low values 0.998 | [3] 1 | [4] 1.03 | [5] 1.02 | [6] 0.998 | [7] 1.05 | [8] 1 | [9] 0.996 | [10] 1.03 | [11] 0.985 | [12] 1.03 | [13] 1.04 | [14] 0.982 | [15] 1.03 | [16] 1.01 | [17] 1.04 | [18] 1.02 | [19] 1.02 | [20] 1.01 | [21] 0.993 | [22] 1.01 | [23] 1.09 | [24] 1.02 | [25] 1.34

Clc1ccc(SCc2ccsc2-c2ncns2)cc1
inactive: locus YAR019C, strain CDC15, hits give low values 0.98 | locus YBL105C, strain PKC1, hits give low values 0.968 | locus YBR135W, strain CKS1, hits give low values 0.967 | locus YBR136W, strain MEC1, hits give low values 0.968 | locus YBR160W, strain CDC28, hits give low values 0.975 | locus YDL017W, strain CDC7, hits give low values 0.97 | locus YDL028C, strain MPS1, hits give low values 0.971 | [3] 0.954 | locus YDL108W, strain KIN28, hits give low values 0.967 | locus YDL132W, strain cdc53, hits give low values 0.968 | locus YDL214C, strain PRR2, hits give low values 0.965 | locus YDR052C, strain DBF4, hits give low values 0.976 | locus YDR054C, strain cdc34, hits give low values 0.964 | locus YDR226W, strain ADK1, hits give low values 0.968 | locus YDR477W, strain SNF1, hits give low values 0.951 | locus YER123W, strain YCK3, hits give low values 0.897 | locus YER133W, strain GLC7, hits give low values 0.961 | locus YFL009W, strain cdc4, hits give low values 0.964 | locus YFL029C, strain CAK1, hits give low values 0.969 | locus YFR003C, strain YPI1, hits give low values 0.967 | locus YFR019W, strain FAB1, hits give low values 0.906 | locus YFR028C, strain CDC14, hits give low values 0.96 | locus YGR040W, strain KSS1, hits give low values 0.946 | locus YGR052W, strain FMP48, hits give low values 1.04 | locus YGR092W, strain DBF2, hits give low values 0.914 | [7] 0.933 | locus YHR079C, strain IRE1, hits give low values 0.958 | locus YHR082C, strain KSP1, hits give low values 1 | locus YHR205W, strain SCH9, hits give low values 0.923 | locus YIL147C, strain SLN1, hits give low values 0.973 | locus YJL095W, strain BCK1, hits give low values 0.972 | locus YJL128C, strain PBS2, hits give low values 0.961 | locus YJL157C, strain FAR1, hits give low values 0.963 | locus YJR016C, strain ILV3, hits give low values 0.977 | locus YJR066W, strain TOR1 (second series), hits give low values 0.933 | locus YJR066W, strain TOR1, hits give low values 0.955 | locus YKL048C, strain ELM1, hits give low values 0.971 | locus YKL067W, strain YNK1, hits give low values 0.972 | locus YKL101W, strain HSL1, hits give low values 0.976 | locus YKL193C, strain SDS22, hits give low values 0.969 | locus YKL203C, strain TOR2, hits give low values 0.992 | locus YLR113W, strain HOG1, hits give low values 0.923 | locus YLR133W, strain CKI1, hits give low values 0.973 | locus YLR403W, strain SFP1, hits give low values 0.927 | locus YML070W, strain DAK1, hits give low values 0.963 | locus YMR001C, strain CDC5, hits give low values 0.968 | locus YMR205C, strain PFK2 (second series), hits give low values 0.955 | locus YMR277W, strain FCP1, hits give low values 0.973 | locus YNL006W, strain LST8, hits give low values 0.969 | locus YNL020C, strain ARK1, hits give low values 0.975 | locus YNL161W, strain CBK1, hits give low values 0.972 | locus YNL183C, strain NPR1, hits give low values 0.947 | locus YNL207W, strain RIO2, hits give low values 0.981 | locus YNL222W, strain SSU72, hits give low values 0.977 | locus YNL307C, strain MCK1 (second series), hits give low values 0.948 | locus YOL078W, strain AVO1, hits give low values 0.975 | locus YOL136C, strain PFK27, hits give low values 0.966 | locus YOR061W, strain CKA2, hits give low values 0.947 | locus YOR119C, strain RIO1, hits give low values 0.958 | locus YOR231W, strain MKK1, hits give low values 0.964 | locus YOR329C, strain SCD5, hits give low values 0.975 | locus YPL031C, strain PHO85, hits give low values 0.947 | locus YPL153C, strain RAD53, hits give low values 0.958 | locus YPL204W, strain HRR25, hits give low values 0.934 | locus YPL209C, strain IPL1, hits give low values 0.972 | locus YPL256C, strain CLN2, hits give low values 0.916 | locus YPR025C, strain CCL1, hits give low values 0.968 | locus YPR106W, strain ISR1, hits give low values 0.977 | locus YPR111W, strain DBF20, hits give low values 0.971 | strain NNK1, hits give low values 0.974 | strain TSCII, hits give low values 0.968

Clc1ccc(Sc2ncnc3ccsc23)cc1
active: [1] 0.919 | [2] 0.893 | [5] 0.81 | [6] 0.885 | [7] 0.502 | [8] 0.809 | [9] 0.866 | [10] 0.768 | locus YKL190W, strain CNB1, hits give low values 0.863 | [12] 0.877 | [13] 0.352 | [15] 0.814 | [16] 0.885 | [19] 0.924 | [20] 0.777 | [21] 0.922 | [22] 0.705 | locus YOL006C, strain TOP1, hits give low values 0.516 | [23] 0.682 | [24] 0.66 | [25] 0.451
inactive: [3] 0.959 | [4] 0.911 | [11] 0.941 | [14] 1.1 | [17] 0.94 | [18] 0.934
